Results filed as inconclusive are left out. Unmarked numbers belong to inactive results. The source made the active and inactive calls. Calls come from the whole dose curve; as a rule, active = well fitted curve in the direction sought with a large enough effect; inconclusive = small, poorly fitted or top-dose-only effect, or another doubt; inactive = no such curve, though single readings can be large; an effect the other way counts as inactive or inconclusive.

For assay [1], the target named is Aldehyde dehydrogenase, mitochondrial (Homo sapiens) (UniProt P05091). The experiment in a line: qHTS for Inhibitors of the Aldehyde Dehydrogenase Family (ALDH2) Primary screen (AID 2061308).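 For activity change, negative = inhibition: plate controls were vehicle for no effect and reference inhibitor for full effect.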 Note: nearly all actives have a fitted effect of over 55% in size. Note: potency is the fitted concentration of half-maximal effect.
The target of assay [2] is Retinaldehyde dehydrogenase 3 (Homo sapiens) (UniProt P47895). Briefly: qHTS for Inhibitors of the Aldehyde Dehydrogenase Family (ALDH1A3) Validation screen (AID 2061312; note: nearly all actives have a fitted effect of over 45% in size; note: potency is the fitted concentration of half-maximal effect; for activity change, negative = inhibition: % is set by controls: 0 for no effect and ±100 for the full control effect). (In general: qHTS replaces the single test concentration by a dilution series.)
Assay [3] shares this target. Briefly: qHTS for Inhibitors of the Aldehyde Dehydrogenase Family (ALDH1A3) Primary screen (AID 2061315).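 Note: plate controls were DMSO vehicle for no effect and reference inhibitor for full effect.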
For assay [4] the target is unchanged. The experiment in a line: qHTS for Inhibitors of the Aldehyde Dehydrogenase Family (ALDH1A3) Confirmatory screens (AID 2061311). Note: potency is the fitted concentration of half-maximal effect; nearly all actives have a fitted effect of over 60% in size.
Assay [5] has as its target Aldehyde dehydrogenase 1A1 (Homo sapiens) (UniProt P00352). Briefly: qHTS for Inhibitors of the Aldehyde Dehydrogenase Family (ALDH1A1) Confirmatory screens (AID 2061316). For activity change, negative = inhibition: % is set by controls: 0 for no effect and ±100 for the full control effect. Note: nearly all actives have a fitted effect of over 65% in size. Note: potency is the fitted concentration of half-maximal effect.

With `Fc1ccc(-n2cc(CCCCN3CCC4(CC3)OCc3ccccc34)c3ccccc32)cc1`, the Potency result in assay [1], in assay [2] and in assay [3] was “inactive” throughout.
As for `C=CC(=O)Nc1cccc(CN2C(=O)N(c3c(Cl)c(OC)cc(OC)c3Cl)Cc3cnc(NCCCCN(CC)CC)nc32)c1`, the Potency entry in assay [1], in assay [2] and in assay [3] was “inactive” in each case.
For `CCOC(=O)c1[nH]c2c(c1C)C(=O)CC(c1ccco1)C2` (stereo not drawn), the Potency entry in assay [1] and in assay [3] was “inactive” in each case. For the same molecule, the values for the Potency in assay [4] and in assay [5] were 12.7 µM (active) and 2.52 µM (active), respectively.
As for `Cc1ccnc(NC(=S)N2CCN(c3ccc4ccccc4n3)CC2)c1`, the Potency is 2.82 µM (active) in assay [1], 11.3 µM (active) in assay [4] and 3.18 µM (active) in assay [5].
Take `C#CCNCc1cc2cc(OCc3ccccc3)ccc2[nH]1`: the Potency result in assay [1], in assay [2] and in assay [3] was “inactive” throughout.
Regarding `CCS(=O)(=O)N(Cc1cccnc1)c1cccc(-c2ccc(C#N)cc2)c1`, in assay [1], the Potency entry is “inactive”. Also, in assay [2], the Potency was 6.31 µM (active).
For `COc1cccc(CNc2ccc(S(=O)(=O)Nc3cccc4ccncc34)cc2)c1O`, the Potency result in assay [1], in assay [3] and in assay [5] was “inactive” each time. Moreover, in assay [4], the Potency was 22.5 µM (active).
On to `Cc1ccc(S(=O)(=O)Nc2ccc(NS(=O)(=O)c3ccc(C)cc3)c3ncccc23)cc1`, for which the Potency result in assay [1], in assay [3] and in assay [5] was “inactive” in each case. Moreover, the Potency in assay [4] was 15.9 µM (active).
As for `CNC(=O)c1ccccc1Nc1nc(Nc2ccc3c(c2OC)CCCC(N2CCN(CCO)CC2)C3)ncc1Cl` (stereo not drawn), the Potency result in assay [1], in assay [2] and in assay [3] was “inactive” throughout.
Take `Cc1cc(C)c(Nc2ccnc(Nc3ccc(C#N)cc3)n2)c(C)c1`: the Potency entry in assay [1], in assay [2] and in assay [3] was “inactive” in each case.
In the case of `Cc1nc(Nc2cnn(C3CCNCC3)c2)nc2c1N(C)C(=O)c1cc3ccccc3cc1N2C`, the Potency entry in assay [1], in assay [2] and in assay [3] was “inactive” in each case.
Regarding `Cc1cc(C)nc(NCc2ccc(O)c3ncccc23)c1`, the results for the Potency in assay [1], in assay [4] and in assay [5] were 11.2 µM (active), 5.04 µM (active) and 11.3 µM (active), respectively.
In the case of `CC[C@H](/C=C/[C@@H](C)[C@H]1CC[C@H]2[C@@H]3CC=C4C[C@@H](O)CC[C@]4(C)[C@H]3CC[C@]12C)C(C)C`, the results for the activity change, negative = inhibition in assay [1], in assay [2] and in assay [3] were -2.53% [at 5.59 µM], -13.7% [at 9.14 µM] and 15.3% [at 5.59 µM], respectively.
Take `CCS(=O)c1nc(-c2cccc(OCc3ccccc3)c2)cc(C(F)(F)F)n1` (stereo not drawn): the Potency result in assay [1], in assay [2] and in assay [3] was “inactive” in each case.
Regarding `COc1cc2nc(N3CCC(N4CCCCC4)CC3)nc(NC3CCCCCC3)c2cc1OC`, the Potency entry in assay [1], in assay [2] and in assay [3] was “inactive” throughout.
For `C[C@@H](NC(=O)C(=O)c1c[nH]c2ccc([N+](=O)[O-])cc12)c1ccccc1`, the Potency result in assay [1], in assay [2] and in assay [3] was “inactive” throughout.
`CN(C)CCN(Cc1ccccc1)C(=O)c1cc(-c2ccc(F)cc2)n2nc(C(C)(C)C)cc2n1`: the Potency result in assay [1], in assay [2] and in assay [3] was “inactive” throughout.
For the molecule `CC(C)[C@@](C)(O)[C@@H]1CN(c2nc(-c3[nH]nc4ncccc34)c(F)cc2Cl)CCN1`, the Potency entry in assay [1], in assay [2] and in assay [3] was “inactive” in each case.
Consider `CC(Oc1cc(-n2cnc3ccc(CN4CCN(C)CC4)cc32)sc1C(N)=O)c1ccccc1C(F)(F)F` (stereo not drawn), for which the Potency entry in assay [1], in assay [2] and in assay [3] was “inactive” each time.
Take `NC(=O)C(CCC(F)(F)F)N(Cc1ccc(-c2ncon2)cc1F)S(=O)(=O)c1ccc(Cl)cc1` (stereo not drawn): the Potency result in assay [1], in assay [2] and in assay [3] was “inactive” each time.
Turning to `CC(C)C1CCC(C(=O)N[C@@H](Cc2ccccc2)C(=O)O)CC1` (stereo partly drawn), the Potency result in assay [1], in assay [2] and in assay [3] was “inactive” each time.
In the case of `COc1ccc(C2=NC(c3ccc(Cl)cc3)C(c3ccc(Cl)cc3)N2C(=O)N2CCNC(=O)C2)c(OC(C)C)c1` (stereo not drawn), the Potency result in assay [1], in assay [2] and in assay [3] was “inactive” throughout.
For `CC(=O)Nc1cccc2c1c(Sc1ccc(Cl)cc1)c(C)n2CC(=O)O`, the Potency result in assay [1], in assay [2] and in assay [3] was “inactive” throughout.
As for `COc1ccc(C2=N[C@@H](c3ccc(Cl)cc3)[C@@H](c3ccc(Cl)cc3)N2C(=O)N2CCNC(=O)C2)c(OC(C)C)c1`, the Potency result in assay [1], in assay [2] and in assay [3] was “inactive” throughout.
As for `CCC(C)CNCC(=O)N1CCc2sccc2C1COc1cccc(C)c1` (stereo not drawn), the Potency entry in assay [1], in assay [2] and in assay [3] was “inactive” throughout.
Turning to `Cc1ccccc1-c1cc(N2CCN(C)CC2)ncc1N(C)C(=O)C(C)(C)c1cc(C(F)(F)F)cc(C(F)(F)F)c1`, the Potency result in assay [1], in assay [2] and in assay [3] was “inactive” in each case.
For the molecule `CCC(=C(c1ccc(OCCN2CCCC2)cc1)c1ccc(OCCN2CCCC2)cc1)c1ccccc1`, the Potency entry in assay [1], in assay [2] and in assay [3] was “inactive” throughout.
As for `COc1ccccc1OCCNCC(O)CCOc1cccc2[nH]c3ccccc3c12` (stereo not drawn), the Potency entry in assay [1], in assay [2] and in assay [3] was “inactive” in each case.
For the molecule `COc1c(Nc2ncc(Cl)c(N[C@H]3[C@@H](C(N)=O)[C@@H]4C=C[C@H]3C4)n2)ccc2c1CC[C@@H](N1CCOCC1)CC2`, the Potency entry in assay [1], in assay [2] and in assay [3] was “inactive” in each case.
As for `CC(C)c1nc(CN(C)C(=O)N[C@H](C(=O)N[C@@H](Cc2ccccc2)C[C@H](O)[C@H](Cc2ccccc2)NC(=O)OCc2cncs2)C(C)C)cs1`, the Potency result in assay [1], in assay [2] and in assay [3] was “inactive” each time.
As for `COc1ccc2nc(-c3cc(OC)c(OC)c(OC)c3)cc(C(=O)NCC(=O)Nc3ccc(C(C)=O)cc3)c2c1`, the Potency result in assay [1], in assay [2] and in assay [3] was “inactive” each time.
On to `C[C@@H](O[C@H]1OCCN(Cc2n[nH]nc2CN(C)C)[C@H]1c1ccc(F)cc1)c1cc(C(F)(F)F)cc(C(F)(F)F)c1`, for which the Potency result in assay [1], in assay [2] and in assay [3] was “inactive” each time.

For the origin of these results see PubChem BioAssay (NCATS).
